Bioassay records (PubChem)
SW480 rereplic = DNA re-replication induction in SW480 cells; SW480 DNA re-replication, Hoechst DNA content imaging, 48 h; Potency, µM (titrated, usually from 46.1 µM), usual class: activators; 340,000 compounds, 1.8% hits; AID 624297; also: nearly all actives have a fitted effect of over 55% in size
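Per well, 250 cells were exposed to pinned compound for 48 hr. Nuclear DNA was visualised with Hoechst (40 min, 37 C) and total object intensity recorded by fluorescence scanning.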
p53 reactivation = restores transcriptional activity of mutant p53; H1299 p53-A138V BP100-luciferase reporter, luminescence, 24 h; Potency, µM (series often up to 92.2 µM), most hits filed as activators; 320,000 compounds, 0.063% hits; also: nearly all actives have a fitted effect of over 45% in size
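p53-null H1299 cells stably carrying temperature-sensitive p53-A138V and a BP100-luciferase reporter were pinned with compounds (4-point, 1:5 series) and held 24 hrs at 37 deg C. Luminescence was read 10 min after detection reagent.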
ELG1 repair inh = blocks ELG1-dependent DNA repair in HEK293T cells | Potency, µM (doses to about 46.1 µM), hits mostly inhibitors | HEK293T ELG1-luciferase reporter, luminescence, 16 h; DNA damage induced by 5-fluorouridine | 330,000 compounds, 2.3% hits; also: nearly all actives have a fitted effect of over 55% in size
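5-Fluorouridine DNA damage + compound/DMSO, 2,000 cells/well, 16 h, 37 °C/5% CO2. ONE-Glo, 30 min RT, luminescence. Readout = decrease in reporter signal.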
AT treatment = potential ataxia-telangiectasia treatments restoring KAP-1 phosphorylation. 320,000 compounds, 0.19% hits. AID 485349. Potency, µM (highest dose often 57.5 µM), actives largely listed as activators. F2112 A-T fibroblasts, KAP-1 phosphorylation AlphaLISA; neocarzinostatin DNA damage 30 min before lysis; also: nearly all actives have a fitted effect of over 45% in size
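hTERT-immortalized A-T patient fibroblasts (F2112), 500 cells/well in OPTI-MEM, 1% FBS, got compounds for 60 min, then NCS for 30 min at 37C. Lysates were then assayed for phospho-KAP-1 by AlphaLISA (anti-pKAP1 donor, anti-KAP1 acceptor beads), 6 hr at 25C.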
ELG1 genotoxic = induces genotoxicity in HEK293T cells with luciferase-tagged ELG1 | 330,000 compounds, 1.3% hits | Potency, µM (top dose mostly 46 µM), most hits filed as activators | HEK293T ELG1-luciferase reporter, luminescence, 16 h | AID 504466; also: nearly all actives have a fitted effect of over 60% in size
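HEK293T cells expressing luciferase-tagged ELG1 were treated with compound or DMSO for 16 hr at 37°C. Luciferase activity was then read after 30 min with ONE-Glo at room temperature; rising signal flags genetic stress.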
MCF10A rerep = inducers of DNA re-replication in MCF 10A breast cells. MCF 10A DNA re-replication, Hoechst nuclear intensity, 48 h. Potency, µM (highest dose often 46.1 µM), usual class: activators. 350,000 compounds, 2.9% hits; also: nearly all actives have a fitted effect of over 50% in size
Numbers stand for hits; 0 = inactive; ? = inconclusive; - = no result shown; [ ] = dose if it differs, or a comment. This is a sample that favours compounds with a hit; in the whole collection about 7.1% have one here. Calls follow the shape of the dose curve; as a rule, active = well fitted curve in the direction sought with a large enough effect; inconclusive = small, poorly fitted or top-dose-only effect, or another doubt; inactive = no such curve, though single readings can be large; an effect the other way counts as inactive or inconclusive.

SMILES	SW480 rereplic	p53 reactivation	ELG1 repair inh	AT treatment	ELG1 genotoxic	MCF10A rerep
COc1ccc(Sc2nc(-c3ccccn3)ncc2OC)cc1	9.2µM	0	15µM	0	0	?
CC(=O)c1cc(C(=O)N2CCc3c([nH]c4ccccc34)C2C2CCCCC2)[nH]n1 (configuration not stated)	0	0	?	0	0	1.5µM
O=C(O)c1cccc(N2C(=O)c3cccc4cccc(c34)C2=O)c1	0	0	0	0	0	?
Cc1ccc(NC(=O)CCNC(=O)c2ccc([N+](=O)[O-])cc2)cc1S(=O)(=O)N(C)C	0	0	13µM	0	0	0
CCc1nc2ccccc2[nH]1	0	0	0	0	0	0
O=C(COC(=O)c1cc([N+](=O)[O-])ccc1N1CCOCC1)c1ccc(Br)cc1	0	0	0	0	0	0
CC(C(=O)N1CCc2ccccc21)N1CCN(Cc2ccccc2)CC1 (configuration not stated)	?	0	0	0	0	0
Cc1ccc(C(c2nnnn2Cc2ccccc2)N2CCN(Cc3ccccc3)CC2)cc1 (configuration not stated)	0	0	0	-	0	16µM
Cc1cccc(NC(=O)C2CCCN(S(=O)(=O)c3cccc4nsnc34)C2)c1 (configuration not stated)	?	0	?	0	0	15µM
Cc1ccc(-c2noc(-c3c(C)noc3C)n2)cc1	0	0	0	0	0	0
COc1ccc(/C=N/NS(=O)(=O)c2ccccc2)cc1OC	0	0	18µM	0	0	0
COc1cccc(/C=N/Nc2nc(N3CCCC3)nc(N3CCCC3)n2)c1O	0	0	15µM	0	0	0
Cc1cc(C)cc(NC(=O)N2CCC(C(=O)c3ccc(F)cc3)CC2)c1	0	0	0	0	0	0
CC(C)(C)c1ccc(C(=O)CCC(=O)OCC(=O)NCCc2ccc(S(N)(=O)=O)cc2)cc1	0	0	0	0	0	0
O=c1c(Cl)c(O)c2cccc3c4ccccc4n1c23	0	0	0	0	0	23µM
Cc1cccc(OCCOC(=O)c2c(-c3ccccc3)noc2C)c1	8.2µM	0	0	0	0	18µM
Cc1c(/C(O)=C2/C(=O)C(=O)N(CCN3CCOCC3)C2c2cccs2)cnn1-c1ccccc1 (configuration not stated)	0	?	?	0	1.8µM	0
CCCCCC(=O)NC(=S)Nc1ccc(N2CCCCC2)c(Cl)c1	0	0	0	0	0	?
COc1ccccc1NC(=O)C(C)OC(=O)C(C)SCC(=O)Nc1ccc(C)cc1 (configuration not stated)	0	0	0	0	0	0
O=C(CSc1nnc(-c2ccccc2Cl)o1)N1CCCCC1	0	0	?	0	4.6µM	0
COc1ccc(-c2cn3ccccc3n2)cc1	0	0	?	0	1.3µM	0
CC1CCN(C(=O)/C(=C/c2ccccc2Cl)c2ccccc2)CC1	0	0	0	0	0	16µM
COCCN(CC(=O)Nc1cccc(C)c1C)C(=O)c1cc2c(s1)CCC2	0	0	0	0	0	0
CC(=O)c1cccc(CN2CCCC(C(=O)Nc3ccc(-c4ccco4)cc3)C2)c1 (configuration not stated)	8.2µM	0	?	0	0	?
Oc1ccc(Br)cc1-c1cc(-c2ccc(Cl)cc2)n[nH]1	15µM	0	?	0	?	15µM
SMILES	SW480 rereplic	p53 reactivation	ELG1 repair inh	AT treatment	ELG1 genotoxic	MCF10A rerep
CC(C)C[C@@H](NC(=O)[C@H](Cc1ccccc1)NC(=O)c1cnccn1)B(O)O	0.003µM	-	-	-	-	?
O=C(NC1CCCCC1)c1cc2ccccc2cc1O	18µM	0	0	0	0	0
Nn1c(SCc2ccccc2F)nnc1-c1ccccn1	0	0	?	0	18.3µM	0
O=c1[nH]c(=O)n(-c2ccccc2)c2c1C(C(F)(F)F)(C(F)(F)F)N=C(CCC1CCCCC1)N2	?	0	?	0	0	16µM
c1ccc(N(c2ccccc2)c2nc(-n3ccnc3)nc(-n3ccnc3)n2)cc1	0	0	?	0	0	20µM
CCCc1ncc(CN2CCCC(C(=O)Nc3ccc(-c4cccc(OC)c4)cc3)C2)cn1 (configuration not stated)	?	0	?	0	0	0
CCc1ccc(NC(=O)Cn2cc([N+](=O)[O-])nc2C)cc1	0	-	0	0	0	0
C=CCC1(CC=C)CCCN1C(=O)c1cc(COc2ccc(C)nc2)on1	0	?	?	0	0	0
CCOC(=O)c1sc(NC(=O)CC(C)c2ccccc2)nc1C (configuration not stated)	?	0	?	0	0	0
C/C(=N\NC(=O)COc1ccccc1-c1ccccc1)c1ccc(O)cc1O	0	0	23µM	0	0	?
CCc1cccc(C)c1NC(=O)C1CCN(c2nn3c(=O)cc(C)nc3s2)CC1	0	0	0	0	0	0
CC1CCCN(C(=O)C(=O)c2cn(CC(=O)N3CCCCCC3)c3ccccc23)C1 (configuration not stated)	?	0	0	0	0	0
CCc1cc(-c2[nH]ncc2-c2ccc(OC)cc2)c(O)cc1O	0	0	?	0	0	0
c1ccc(-c2cc(-c3ccncc3)nc3ccc4ccccc4c23)cc1	?	0	0	0	0	14.6µM
COc1cccc(/C=C/c2ccc3cccc(O)c3n2)c1OC	?	?	?	0	18µM	0
Cc1cccc2cc(C(c3nnnn3Cc3ccccc3)N3CCCc4ccccc43)c(=O)[nH]c12 (configuration not stated)	4.6µM	0	0	0	0	5.2µM
Cc1ccc(OCC(O)Cn2c(N3CCCCC3)nc3c2c(=O)[nH]c(=O)n3C)cc1C (configuration not stated)	?	0	0	0	0	0
Oc1cc(NCc2cccnc2)ccc1-c1nc2ccccc2o1	?	?	?	0	?	20.6µM
N#C/C(=C/C1=C(N2CCOCC2)C(=C/c2ccc(Cl)cc2Cl)/CC1)C(=O)Nc1ccccc1F	0	-	-	-	-	0
O=[N+]([O-])c1cc(Cl)c(O)c2ncccc12	10µM	?	?	0	0	?
CC(C)CCNC1=CC(=O)CC(c2ccccc2)C1 (configuration not stated)	18µM	0	?	0	0	?
CN1CCN(NC(=O)c2cccc(C(F)(F)F)c2)CC1	5.8µM	0	0	0	0	0
COC(=O)CNc1c(-c2ccccn2)nc2ccc(Br)cn12	0	-	?	0	1.3µM	0
Cc1ccc2nccc(C(=O)N3CCCC(N4CCN(c5ccc(F)cc5)CC4)C3)c2c1 (configuration not stated)	0	0	0	0	0	0
COc1ccccc1CN1CC(C(=O)NCCCc2ccc(F)cc2)CCC1=O (configuration not stated)	0	0	10.3µM	0	0[9.26 µM]	0
Cc1ccc(S(=O)(=O)N2CCC(=O)N(C(CO)Cc3ccccc3)CC2)cc1 (configuration not stated)	0	0	0	0	0	0
Cc1cccn2c(=O)c3cc(C#N)c(=NC(=O)c4ccncc4)n(CCCOC(C)C)c3nc12	?	0	12µM	0	0	4.6µM
Fc1ccc(/C=N/NC2=Nc3cccc4cccc2c34)cc1	0	0	?	0	12µM	16µM
